Assay results: PubChem BioAssay (NCATS)
Results filed as inconclusive are left out. The source holds several records for some structures; these can differ, active in one and inactive in another. A number with no mark means an inactive call. The call rests on the fitted dose curve; in most records, active means well fitted inhibition curve with a large enough effect; inconclusive means small, poorly fitted or top-dose-only effect; inactive means flat fitted curve, though single readings scatter.

assay: Drug repurposing screens with cells derived from glioblastoma tumor samples (AID 1345199); conditions: GBM patient neurospheres viability, ATP luminescence, 48 h; at 45.9 µM (top of the series); tumour line B; further: nearly all actives have a fitted effect of over 40% in size
Procedure, shortened: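 Primary testing used CD133+ neurospheres from four GBM patients, seven concentrations, 48 h exposure and ATP-based viability; confirmation added three slower-growing patient lines.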
On the % scale 0 is the no-effect control and ±100 the full control effect.

Compound | activity, negative = cell killing [%]
CN(C(=O)CO)c1c(I)c(C(=O)NCC(O)CO)c(I)c(C(=O)NCC(O)CO)c1I (configuration not stated) | -7.14
CN=C(NC)NCc1ccccc1 | -3.78
O=C(CCCN1CCC(n2c(=S)[nH]c3ccccc32)CC1)c1ccc(F)cc1 | -28.9
CC(CN(C)C)CN1c2ccccc2S(=O)(=O)c2ccccc21 (configuration not stated) | -1.87

same assay, conditions: GBM patient neurospheres viability, ATP luminescence, 48 h; at 45.9 µM (top of the series); tumour line D

Compound | activity, negative = cell killing [%]
C=Cc1ccccc1 | 3.17
CC(=O)S[C@@H]1CC2=CC(=O)CC[C@]2(C)[C@H]2CC[C@@]3(C)[C@@H](CC[C@@]34CCC(=O)O4)[C@H]12 | -26.7
CC(C)(C)NC(=O)[C@H]1CC[C@H]2[C@@H]3CC=C4C=C(C(=O)O)CC[C@]4(C)[C@H]3CC[C@]12C | 0.505
C=C1CC2C3CCC4=CC(=O)C=C[C@]4(C)[C@@]3(F)[C@@H](O)C[C@]2(C)[C@@]1(O)C(=O)COC(C)=O (some centres not stated) | 11.1
O.O=C([O-])CC([S-])C(=O)[O-].[Au+].[Na+].[Na+] (configuration not stated) | 2.25
COC1=C(C(=O)O)N2C(=O)[C@@H](NC(=O)[C@H](N)C3=CCC=CC3)[C@H]2SC1 | -11
O=C(Nc1ccc(/C=C/c2ccc(NC(=O)c3cc(S(=O)(=O)O)c4cccnc4c3O)cc2S(=O)(=O)O)c(S(=O)(=O)O)c1)c1cc(S(=O)(=O)O)c2cccnc2c1O | 6.57
CC(C(=O)O)c1ccc(C2CCCCC2)c2ccccc12 (configuration not stated) | -15.4
NCCC[C@H](N)C(=O)O | -10.6
CC(=O)OC[C@H]1O[C@@H](O[C@H]2[C@H](O)[C@@H](OC(=O)c3ccccc3C(=O)O)[C@H](O)O[C@@H]2COC(C)=O)[C@H](O)[C@@H](OC(=O)c2ccccc2C(=O)O)[C@@H]1O | -4.26
C[C@]12CC[C@@H]3c4ccc(OS(=O)(=O)O)cc4CC[C@H]3[C@@H]1CCC2=O | 4.49
CCCCCCCCCCCCCCCC(=O)OC[C@@H](COP(=O)([O-])OCC[N+](C)(C)C)OC(=O)CCCCCCCCCCCCCCC | 2.92
N[C@@H](C(=O)N[C@H]1C(=O)N2C(C(=O)O)=C(Cl)CC[C@H]12)c1ccccc1 | -6.14
CCC(C)(C)OC(=O)N[C@@H](Cc1c[nH]c2ccccc12)C(=O)N[C@@H](CCSC)C(=O)N[C@@H](CC(=O)O)C(=O)N[C@@H](Cc1ccccc1)C(N)=O | -10.3
CO[C@H]1[C@@H](O)[C@H](N)[C@@H](O[C@H]2O[C@H]([C@H](C)N)CC[C@H]2N)[C@H](O)[C@@H]1N(C)C(=O)CN | -4.2
CCCCCCCCCC(=O)O | -10.5

Compound | activity, negative = cell killing [%]
COc1cc(C[C@@H]2NCCc3cc(O)c(O)cc32)cc(OC)c1OC | -12.2
NNc1nnc(Cc2ccncc2)c2ccccc12 | -26.1
NCCCC(=O)O | -9.35
CC(=O)O[C@H]1C[C@@H]2CC[C@@H]3[C@H](CC[C@@]4(C)[C@H]3C[C@H](N3CC[N+](C)(C)CC3)[C@@H]4OC(C)=O)[C@@]2(C)C[C@@H]1N1CC[N+](C)(C)CC1 | 1.51
O=C(O)CC(O)(CC(=O)O)C(=O)O | -16.4
O=C(O)c1ccccc1[O-].O=C(O)c1ccccc1[O-].[Zn+2] | -6.7
O=C[C@H](O)[C@@H](O)[C@H](O)[C@H](O)CO | -7.76
COc1ccc(CNCC(O)COc2ccc3[nH]c(=O)ccc3c2)cc1OC (configuration not stated) | -26.6
CCCCCCCCCCCCCCCCCC(=O)OCCO | -21.2
CN(C)Cc1ccccc1 | 4.8
Cc1cccc(C)c1N(CCCc1cccnc1)C(=O)C(C)N (configuration not stated) | -15.3
CCOC(=O)[C@H](CCc1ccccc1)N[C@H]1CCCN2CCC[C@@H](C(=O)O)N2C1=O | -14.2
CN(C(=O)CO)c1c(I)c(C(=O)NCC(O)CO)c(I)c(C(=O)NCC(O)CO)c1I (configuration not stated) | -10.4
CN=C(NC)NCc1ccccc1 | 7.26
CO[C@@H]1[C@@H](O[C@@H]2O[C@H](C)[C@@H](O[C@H]3C[C@@](C)(O)[C@@H](OC(=O)CC(C)C)[C@H](C)O3)[C@H](N(C)C)[C@H]2O)[C@@H](CC=O)C[C@@H](C)[C@@H](O)/C=C/C=C/C[C@@H](C)OC(=O)C[C@H]1O | -21.1
CC(CN(C)C)CN1c2ccccc2S(=O)(=O)c2ccccc21 (configuration not stated) | -21.7

same assay, conditions: GBM patient neurospheres viability, ATP luminescence, 48 h; at 46 µM (top of the series); tumour line A

Compound | activity, negative = cell killing [%]
C=Cc1ccccc1 | -1.65
C=C1CC2C3CCC4=CC(=O)C=C[C@]4(C)[C@@]3(F)[C@@H](O)C[C@]2(C)[C@@]1(O)C(=O)COC(C)=O (some centres not stated) | -20
CCCCCCCCCC(=O)O | -20.2
NCCCC(=O)O | 3.28
O=C(O)CC(O)(CC(=O)O)C(=O)O | -28.2
CN(C)Cc1ccccc1 | -29.4
